Test results published in article PMC5540273 (PLoS ONE, 2017).
Read-outs that look alike come from different tables or passages of the source.

Columns and labels:
[1] = test system: EPHA2; details: concentration: 1 μM, replicates: in singlicate; n = 1
[2] = test system: EPHA3; details: concentration: 1 μM, replicates: in singlicate; n = 1
[3] = test system: EPHA4; details: concentration: 1 μM, replicates: in singlicate; n = 1
[4] = test system: EPHA5; details: concentration: 1 μM, replicates: in singlicate; n = 1
[5] = test system: EPHA6; details: n = 1
[6] = test system: EPHA7; details: concentration: 1 μM, replicates: in singlicate; n = 1
[7] = test system: EPHA8; details: concentration: 1 μM, replicates: in singlicate; n = 1
[8] = test system: EPHB1; details: concentration: 1 μM, replicates: in singlicate; n = 1
[9] = test system: EPHB2; details: concentration: 1 μM, replicates: in singlicate; n = 1
[10] = test system: EPHB3; details: concentration: 1 μM, replicates: in singlicate; n = 1
[11] = concentration: 1 μM, replicates: in singlicate
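Note: KINOMEscan kinase panel screen.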

Compound	%Inh [1]	%Inh [2]	%Inh [3]	%Inh [4]	%Inh [5, 11]	%Inh [6]	%Inh [7]	%Inh [8]	%Inh [9]	%Inh [10]	%Inh ([5]; 1 µM)
NS(=O)(=O)c1cccc(N/C=C2\C(=O)Nc3ccc(S(=O)(=O)Cc4c(Cl)cccc4Cl)cc32)c1 [GSK398099]	0%	12%	12%	0%	3%	8%	31%	17%	14%	6%	
COc1ccc(CSc2nnc(-c3ccc4c(c3)CCO4)o2)cc1	0%	1%	18%	0%	6%	0%	0%	0%	0%	12%	
O=C(Nc1n[nH]c2nc(-c3cccs3)c(Br)cc12)C1CC1 [SB-735297]	0%	0%	1%	0%	17%	0%	8%	0%	0%	0%	
COC(=O)C(Cc1ccccc1)NC(=O)NC1CCN(c2ccnc(Nc3ccc(F)cc3)n2)C1 (stereo not shown) [GSK1379714]	38%	4%	1%	0%	0%	2%	5%	0%	11%	0%	
CC(=O)c1c(C)c2cnc(Nc3ccc(N4CCNCC4)cn3)nc2n(C2CCCC2)c1=O	16%	0%	0%	0%	0%	0%	0%	0%	0%	3%	
COc1ccc2cc(-c3nc(-c4ccccc4C(C)C)[nH]c3-c3ccncc3)ccc2c1 [SB-660566]	0%	0%	25%	0%	30%	15%	13%	4%	15%	28%	
Fc1ccc(-c2nn3cccc(F)c3c2-c2ccncc2)cc1 [GW475620]	12%	2%	15%	13%	38%	0%	4%	8%	0%	31%	
CC(C)c1ccc(O)cc1Nc1ccnc2ccc(C(F)(F)F)cc12 [GW482059]	0%	0%	19%	0%	20%	0%	3%	9%	0%	13%	
COc1ccc(CSc2nnc(-c3ccc4nccn4c3)o2)cc1C(F)(F)F	7%	8%	11%	10%	9%	15%	16%	17%	0%	7%	
COc1ccc(Nc2nccc(N3CCC(NC(=O)c4cc5ccccc5s4)C3)n2)cc1 (stereo not shown) [GSK1379738]	0%	0%	8%	0%	1%	7%	13%	20%	12%	11%	
COc1cccc(NC(=O)Nc2ccc(C)c(-c3ccc(C(=O)Nc4ccncc4)cc3)c2)c1 [GSK1398474]	1%	5%	15%	2%	13%	13%	25%	10%	4%	18%	
CC(=O)c1cccc(NC(=O)NC2CCN(c3ccnc(Nc4ccc(F)cc4)n3)C2)c1 (stereo not shown) [GSK1379710]	0%	19%	6%	0%	7%	6%	14%	8%	11%	7%	
O=c1cc(N2CCOCC2)nc2n(Cc3cccc(Cl)c3Cl)c3ccccc3n12 [GSK2299009]	8%	5%	14%	1%	6%	19%	25%	26%	61%	20%	
CNC(=O)c1ccc(C)c(-n2c(C)cc(OCc3ccc(F)cc3F)c(Br)c2=O)c1	0%	0%	0%	0%	0%	0%	0%	0%	6%	0%	
COc1ccc(Nc2nccc(N3CCC(NC(=O)C(C)c4ccc(Cl)cc4)C3)n2)cc1 (stereo not shown) [GSK1379735]	25%	9%	14%	0%	11%	18%	17%	13%	0%	9%	
Cc1ccccc1Cn1ccn2c(=O)cc(N3CCOCC3)nc12 [GSK2269905]	4%	0%	19%	0%	14%	0%	11%	10%	0%	20%	
CS(=O)(=O)CCNCc1nc(-c2ccc3ncnc(Nc4ccc5c(cnn5Cc5ccccc5)c4)c3c2)cs1.Cl.Cl [GW569716]	0%	0%	6%	8%	7%	4%	11%	0%	0%	13%	

Compound	%Inh [1]	%Inh [2]	%Inh [3]	%Inh [4]	%Inh [5, 11]	%Inh [6]	%Inh [7]	%Inh [8]	%Inh [9]	%Inh [10]	%Inh ([5]; 1 µM)
Nc1ncnc2occ(-c3ccc4c(c3)CCN4C(=O)Cc3cc(F)ccc3F)c12 [GSK2645446]	0%	12%	0%	0%	0%	0%	0%	0%	6%	0%	
COc1ccc(-c2coc3ccc(-c4nnc(C)o4)cc23)cc1	8%	17%	33%	0%	26%	0%	0%	0%	12%	31%	
Cc1ccccc1-c1cc(-c2c[nH]nc2-c2ccccn2)ccn1 [GW680061]	10%	0%	11%	0%	11%	14%	22%	0%	15%	9%	
O=C1NC(=O)C(c2ccc(Cl)cc2)=C1Nc1cccc(Cl)c1 [SB-317651]	8%	0%	0%	1%	0%	0%	0%	0%	20%	0%	
Cc1ccc(-c2nc(Nc3ccncc3)c3ccccc3n2)s1 [GSK189015]	28%	0%	23%	100%	30%	22%	26%	24%	0%	37%	
Cc1ccc(NC(=O)c2ccc(Cl)cc2)cc1-c1ccc(C(=O)Nc2ccncc2)cc1 [GSK1398467]	9%	81%	11%	0%	0%	4%	18%	19%	7%	8%	
COc1ccc(Nc2nccc(-c3ccc(NC(=O)c4cc5cc(F)ccc5[nH]4)cc3)n2)cc1 [GSK1229496]	1%	1%	0%	0%	0%	0%	10%	3%	0%	0%	
CNCc1ccc2nc(NC(=O)c3ccc(C(C)(C)C)cc3)cn2c1	3%	0%	0%	3%	0%	0%	0%	0%	5%	0%	
CNc1nc(-c2ccc3c(N)n[nH]c3c2)cc(N2C[C@@H](C(=O)NC3CCCCC3)OC[C@H]2C)n1 [GSK2375584]	0%	0%	8%	0%	1%	8%	13%	7%	0%	11%	
CCCCc1nn2ncccc2c1-c1ccnc(NC2CC2)n1 [GW684374]	0%	0%	0%	0%	0%	0%	9%	13%	0%	0%	
CS(=O)(=O)Cc1ccc(Nc2nccc(-c3c(-c4cccc(NC(=O)C5CCCCC5)c4)nn4ncccc34)n2)cc1 [GSK350559]	51%	16%	14%	0%		15%	15%	2%	3%	5%	2%
CNc1nc(-c2ccc3c(N)n[nH]c3c2)cc(N2C[C@@H](C(=O)Nc3ccccc3)CC[C@H]2C)n1 [GSK2298859]	0%	18%	8%	0%	0%	1%	5%	0%	0%	9%	
c1ccc(-c2ccnc3[nH]ccc23)cc1 [SB-693578]	0%	0%	12%	0%	0%	18%	26%	13%	0%	4%	
CC[C@@H]1CO[C@H](C(=O)Nc2ccccc2)CN1c1cc(-c2ccc3c(N)n[nH]c3c2)nc(NC)n1 [GSK2376236]	21%	13%	6%	0%	9%	2%	9%	8%	14%	16%	
Cn1cnc2c(N)ncnc21 [SKF-97623]	0%	0%	0%	9%	0%	0%	0%	0%	0%	0%	
CS(=O)(=O)CCNCc1nc(-c2ccc3ncnc(Nc4ccc(OCc5ccccc5)c(Cl)c4)c3c2)cs1.Cl [GW582764]	10%	0%	0%	0%	7%	0%	8%	0%	0%	11%	
O=C(Nc1n[nH]c2nc(-c3cccs3)c(Br)cc12)C1CCCC1 [SB-743341]	0%	0%	6%	13%	27%	8%	1%	0%	4%	35%	
